Results on 40 compounds are retold here after PubChem BioAssay.

Values without a mark were called inactive. How the calls were made is not given here.

In this assay the target is Pantothenate synthetase (Mycobacterium tuberculosis (strain ATCC 25618 / H37Rv)) (UniProt P9WIL5). The experiment in a line: Recombinant Mtb pantothenate synthetase (PanC) inhibitors, coupled enzyme, confirmatory (AID 375).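 Further: 0% = full reaction with vehicle and 100% = no enzyme background.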 The settings on record: coupled enzyme assay; at 10 µM, stronger effect = higher value.
Chain of Pantothenate synthetase (Mycobacterium tuberculosis (strain ATCC 25618 / H37Rv)) (P9WIL5 whole entry, looked up): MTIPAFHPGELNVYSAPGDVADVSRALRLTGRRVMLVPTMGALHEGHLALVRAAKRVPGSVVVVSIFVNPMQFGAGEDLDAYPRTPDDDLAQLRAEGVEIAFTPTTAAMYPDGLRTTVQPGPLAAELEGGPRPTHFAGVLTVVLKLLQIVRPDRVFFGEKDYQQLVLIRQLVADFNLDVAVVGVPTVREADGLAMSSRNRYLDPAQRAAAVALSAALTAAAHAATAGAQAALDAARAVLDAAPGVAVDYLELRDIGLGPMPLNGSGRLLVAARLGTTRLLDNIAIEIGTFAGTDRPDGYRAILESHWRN
Take `Cc1ccc(OC(=O)CCC(=O)OCCCC(F)(F)C(F)(F)F)cc1`: the inhibition is 3%. Turning to `CCOC(=O)C(CCc1nnc(N)s1)C(=O)OCC`, the inhibition was 4%. `O=C1CC(C2CCCO2)C(=O)N1Cc1ccccc1` (stereo not given): the inhibition is 0%. In the case of `CCOc1ncccc1C(=O)OCC(=O)Nc1ncc(C(F)(F)F)cc1Cl`, the inhibition is 1%.

Consider `CCOC(=O)N1CCN(C(=O)c2ccc3c(=O)n(CCc4ccccc4)c(=O)[nH]c3c2)CC1`, for which the inhibition was 0%. `Cc1cc(C)nc(NS(=O)(=O)c2ccc(N)cc2)n1`: the inhibition is 0%. `COc1ccccc1NC1=NC(c2ccc(Cl)cc2)N=C(N)N1` (stereo not given): the inhibition is 0%. The value for `CC(C)CCNc1cc(=O)n(C)c(=O)n1C` was 0%; that for `Cc1ccc(-c2nnc(N(C)C(=O)c3ccccn3)s2)cn1` was 0%. Turning to `Cc1ccc(S(=O)(=O)N2CCCC2)cc1S(=O)(=O)N1CCCC1`, the inhibition is 0%. Turning to `CCOCCn1cnc2sc(C(=O)NCC(=O)OCC)c(C)c2c1=O`, the inhibition is 10%. In the case of `CCOc1ccccc1NC(=O)NC1CCN(CC(=O)Nc2ccc3c(c2)OCCO3)CC1`, the inhibition is 0%. `CC(CCc1ccccc1)NCc1ccncc1` (stereo not given): the inhibition was 5%. In the case of `Cc1cc(Cn2ccnc2)c(C)cc1Cn1ccnc1`, the inhibition was 1%. Regarding `O=c1c(-c2ccc(Br)cc2)coc2c(CN3CCOCC3)c(O)ccc12`, the inhibition was 0%. Take `O=C(c1cc2ccccc2oc1=O)N1CCSC1c1ccco1` (stereo not given): the inhibition was 8%. Turning to `COC(=O)Cn1c(C)nc2c(sc3nc(C)cc(C)c32)c1=O`, the inhibition is 3%. Under `COc1ccc(C2/C(=C(/O)c3ccccc3)C(=O)C(=O)N2c2ncccn2)cc1OC` (stereo not given) stands 2%; under `Cc1ccc(S(=O)(=O)N2CCOCC(=O)NCCOCCNC(=O)COCC2)cc1`, 0%; under `OCCn1c(CSc2nnc(-c3ccco3)n2-c2ccccc2)nc2ccc(Cl)cc21`, 2%.

Take `Nc1nnc(-c2ccccc2)c(-c2ccccc2)n1`: the inhibition is 0%. For the compound `O=C(NCc1ccc2c(c1)OCO2)C1CCC(CNc2c(N3CCCCC3)c(=O)c2=O)CC1` (stereo not given), the inhibition is 0%. Turning to `C1=Nc2c(NCc3ccccc3)ncnc2Oc2ccccc21`, the inhibition was 0%. Regarding `CCCCNC(=O)c1cc(-c2ccc(F)cc2)on1`, the inhibition was 6%.

Turning to `O=C(CP(=O)(CO)CO)c1ccc(Cl)cc1`, the inhibition was 0%.

As to `COc1ccc(-n2ncc3c(NCc4cccs4)ncnc32)cc1`, the inhibition was 0%. With `O=C(Nn1cnnc1)c1cc2c(s1)CCCC2`, the inhibition was 0%. As to `CCOC(=O)c1cc2c(=O)n3ccccc3nc2n(CC(C)C)c1=NC(=O)c1ccco1`, the inhibition is 0%. Regarding `Cc1noc(/C=C/N(C)C)c1S(=O)(=O)N1CCCC(C(=O)NCCC2=CCCCC2)C1` (stereo not given), the inhibition is 0%. With `CCC(C)(NC(=O)CNC(C)=O)C(=O)NC1CCCCC1` (stereo not given), the inhibition is 0%.

Take `N#Cc1c(/N=C/c2ccco2)sc2c1CCC2`: the inhibition was 0%.

Consider `O=C(Nc1ccccc1C(=O)N1CCOCC1)c1ccncc1`, for which the inhibition was 0%. As to `CC1(C)CC(=O)C(C=NC(CCC(N)=O)C(=O)O)=C(O)C1` (stereo not given), the inhibition was 3%. For the compound `COc1ccc(CNC(=O)CN(C(=O)c2ccc(CN3CCOCC3)o2)C2CCCC2)cc1`, the inhibition was 0%. Consider `CCOC(=O)c1cnc(SC2CC(=O)N(c3ccc(OC)c(OC)c3)C2=O)nc1N` (stereo not given), for which the inhibition is 0%. The value for `Cc1nc2ncnn2c(Nc2ccc3c(c2)OCCO3)c1C` was 3%; that for `O=C1CC(Cc2ccccc2)C(=O)N1CCCn1ccnc1` (stereo not given) was 0%. The value for `CS(=O)(=O)Nc1ccc([N+](=O)[O-])cc1Oc1ccccc1` was 0%. For the compound `CCOC(=O)CSc1nnc(-c2ccccc2OC)o1`, the inhibition was 0%.

`CN(C(=O)COC(=O)C1CCN(S(=O)(=O)c2cccs2)CC1)C1CCS(=O)(=O)C1` (stereo not given): the inhibition was 7%.

In general, inhibition refers to the change of the read-out against control, counted positive when it falls.
